A selection: hits, their analogues and other compounds. The true share with any hit is near 3.2%.
APOBEC3G inh – blocks human APOBEC3G single-stranded DNA deamination; Q9HC16; inhibition, % at 20 µM; hit rate 0.28% among 330,000; recombinant A3G, ssDNA deamination FAM/TAMRA fluorescence;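 active = inhibition of at least 40% at 20 µM, with no more than 30% in the related APOBEC3A deaminase screen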;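 also: plate controls were DMSO wells with A3G for no effect and wells lacking A3G enzyme for full effect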
Target sequence (Q9HC16 whole entry, looked up): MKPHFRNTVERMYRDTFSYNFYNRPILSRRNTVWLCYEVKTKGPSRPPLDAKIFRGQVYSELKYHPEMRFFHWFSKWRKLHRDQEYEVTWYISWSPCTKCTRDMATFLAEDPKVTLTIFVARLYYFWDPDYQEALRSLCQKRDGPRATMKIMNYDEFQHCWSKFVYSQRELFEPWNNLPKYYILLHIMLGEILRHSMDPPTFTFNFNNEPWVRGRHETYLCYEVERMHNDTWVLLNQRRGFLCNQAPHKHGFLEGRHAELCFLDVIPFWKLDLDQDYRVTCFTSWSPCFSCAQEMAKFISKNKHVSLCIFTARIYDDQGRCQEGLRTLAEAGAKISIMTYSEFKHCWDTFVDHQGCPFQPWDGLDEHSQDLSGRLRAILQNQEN
A3A deaminase – inhibitors of human APOBEC3A DNA deaminase; P31941; recombinant A3A, FAM/TAMRA ssDNA deamination fluorescence; inhibition, % at 20 µM; hit rate 0.41% among 330,000;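 active = at least 40% inhibition at 20 µM here, with at most 30% in a related deaminase screen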;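 also: plate controls were A3A with DMSO for no effect and wells lacking A3A enzyme for full effect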
Target sequence (P31941 whole entry, looked up): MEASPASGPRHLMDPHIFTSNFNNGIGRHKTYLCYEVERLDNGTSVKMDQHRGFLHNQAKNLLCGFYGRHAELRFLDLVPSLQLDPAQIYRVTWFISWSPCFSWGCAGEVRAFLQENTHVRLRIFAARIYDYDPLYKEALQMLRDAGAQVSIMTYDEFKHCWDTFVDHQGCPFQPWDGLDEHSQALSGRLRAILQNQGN
NTR1 ag – NTR1 (human) agonism | P30989 | NTR1-U2OS beta-arrestin-GFP spot imaging, agonist mode | activation, % at 20 µM | hit rate 0.17% among 330,000 | AID 493036;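 active = activation at or above 40% of the spot to cytoplasm intensity ratio, with at least 20 cells analyzed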;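 also: 0% = DMSO without peptide and 100% = 100 nM NTR1 peptide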
AHR activator – activators of human aryl hydrocarbon receptor | AID 2796 | AHR-responsive luciferase reporter cells, luminescence | P35869 | activation, % at 5 µM | hit rate 2.5% among 320,000; in the data active = activation above about 47%;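 also: 0% = vehicle wells and 100% = reference agonist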
AHR act cf – human AHR activation, confirmation. activation, % at 9 µM. human cells, AHR-responsive luciferase reporter, luminescence. AID 2845. shares compounds with AHR activator. hit rate 87% among 2,300; in the data active = activation above about 49%;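 also: HepG2 hepatoma cells carrying a DRE-driven firefly luciferase reporter; 0% = vehicle wells and 100% = reference agonist wells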
PXR act counter – activates human PXR in AHR activator counter-screen; shares compounds with AHR activator; hit rate 88% among 2,300; cell-based PXR reporter, luciferase luminescence; activation, % at 11.6 µM; AID 434939; in the data active = activation above about 11%;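 also: human hepatoma DPX-2 cells expressing full-length human PXR; 0% = DMSO and 100% = reference agonist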
* marks the source's active call; other numbers are inactive results; . = not tested or not shown.

SMILES	APOBEC3G inh	A3A deaminase	NTR1 ag	AHR activator	AHR act cf	PXR act counter
Cc1cc(C)n(-c2nc3c(c(=O)[nH]c(=O)n3C)n2CC(O)c2ccccc2)n1 (configuration not stated)	-0.4	0.8	-1.0	80.3*	77.6*	45.2*
Cn1c(=O)c2c(nc(/C=C/c3cccc(Cl)c3)n2C)n(C)c1=O	-0.1	1.8	4.0	86.0*	54.7*	.
Cc1noc(C)c1COc1ccccc1C(=O)NNC(=O)c1ccccc1F	-5.7	1.8	-2.6	91.8*	116.8*	72.6*
CN1CCN(CCCNC(=O)c2ccc(CS(=O)(=O)c3ccc(Br)cc3)o2)CC1	-9.0	-3.4	-1.1	80.8*	6.0	12.1*
O=C(CSc1nc2ccccc2n1CC(=O)N1CCCC1)Nc1ccc2c(c1)OCO2	-2.8	5.8	-0.9	7.4	.	.
CCn1cc(Br)c(C(=O)Nc2ccc(Cl)cc2Cl)n1	-3.0	1.6	5.6	81.8*	126.5*	11.3*
O=C(COC(=O)c1ccccc1Br)NCCC1=CCCCC1	-8.3	-1.8	0.5	1.7	.	.
CC(=O)N(C)c1ccc(NCc2cc(=O)oc3cc(C)c(O)cc23)cc1	-4.2	0.0	0.5	15.6	.	.
NC(=O)CC(NC(=O)c1ccc(Br)cc1)c1ccc(N2CCCCCC2)c([N+](=O)[O-])c1 (configuration not stated)	-11.0	1.1	-5.1	4.6	.	.
Cc1nc2ccccn2c1C(=O)Nc1ccc(Cl)cc1	-5.6	-5.1	-1.1	91.4*	152.4*	15.7*
CCn1nc(C)c(CN2CCCC(CO)(Cc3cccc(Cl)c3)C2)c1C (configuration not stated)	-1.5	4.8	2.3	-0.8	.	.
Cc1cccc(Nc2nc(N)nc(-c3oc4ccccc4c3C)n2)c1	11.8	11.4	17.2	-6.5	.	.
CCc1cccc(NC(=O)C2CCCN(c3cnccn3)C2)c1 (configuration not stated)	-1.4	-4.7	0.1	90.8*	57.6*	41.5*
COc1cccc(C(=O)c2c[nH]c(C(=O)NCCCN3CCOCC3)c2)c1	-6.7	1.9	-0.5	-0.6	.	.
COC(=O)c1ccc(CN2CCc3ccccc32)cc1	1.0	-9.3	1.4	4.4	.	.
Cc1c(CN(C)C)c2c(n1Cc1ccccc1)C(=O)c1ccc(Br)cc1-2	-3.5	-0.1	12.1	1.6	.	.
Cc1ccc(-c2csc(N/N=C/c3ccco3)n2)cc1	-2.7	-1.7	3.9	-8.7	.	.
CN(C)c1ccc2c(c1)Sc1cc(N(C)C)ccc1N2C(=O)c1ccccc1	-3.6	-2.5	4.4	1.5	.	.
COC(=O)c1cc(NS(=O)(=O)c2ccc(NC(C)=O)cc2)ccc1Cl	0.0	0.9	0.2	-2.7	.	.
Cc1oc(-c2cc(F)ccc2F)nc1CN(C)Cc1ccc2nccnc2c1	-17.8	-1.8	2.6	2.3	.	.
O=C(NCCCNC(=O)c1ccccc1F)c1ccco1	-6.1	-4.1	-0.2	1.7	.	.
COc1ccc(CN2CCNC(=O)C2CC(=O)NCc2csc(C)n2)c(F)c1 (configuration not stated)	-5.3	-0.1	0.0	0.8	.	.
C=C(C)CNC(=O)C1CCC(=O)N(CCCc2ccccc2)C1 (configuration not stated)	.	.	.	0.5	.	.
C[C@H](NC(N)=O)C(=O)Nc1ccc2c(c1)OCO2	-5.6	-0.8	0.8	4.5	.	.
Cc1cc2c([nH]c3ccccc32)c2c1OC(C)(C)C=C2	-9.0	-3.5	10.2	101.7*	119.4*	72.3*
SMILES	APOBEC3G inh	A3A deaminase	NTR1 ag	AHR activator	AHR act cf	PXR act counter
CCc1nc(NCCCn2ccnc2)c2oc3ccccc3c2n1	-0.1	2.7	0.5	109.3*	114.3*	41.1*
Clc1ccc2nc(-c3ccc(Cl)nc3)[nH]c2c1	-8.4	-1.1	-0.3	87.1*	137.9*	0.1
COc1ccc(S(=O)(=O)NNC(=O)c2cc3c4ccccc4n(C)c3s2)cc1	-0.8	0.8	0.7	110.1*	98.4*	245.8*
C(=N\Nc1nc2ccccc2[nH]1)/c1ccncc1	-4.4	-1.2	-1.2	107.8*	114.3*	10.8*
O=C1c2ccccc2-n2c1nc1ccccc1c2=O	-5.4	-8.3	-0.7	107.8*	155.0*	30.5*
CCOC(=O)CSc1n[nH]c(NC(C)=O)n1	-5.2	-2.5	-0.4	0.3	.	.
CCCc1nc2oc3ccccc3c(=O)c2c(=O)n1-c1ccc(C)cc1	-2.2	-1.0	1.5	80.7*	76.0*	67.8*
CCCN1CCC(Oc2cccc(C(=O)NCCc3ccccc3)c2)CC1	-0.4	-2.4	1.5	0.8	.	.
CC(=O)Nc1cccc(NC(=O)c2cccc3cccnc23)c1	-7.4	0.1	2.6	123.9*	100.9*	55.6*
Cc1ccc(Nc2nc(N)nc(-c3oc4ccccc4c3C)n2)cc1	-2.5	4.8	21.1	103.5*	-6.6	85.5*
CC(=O)Nc1ccc(NC(=O)CSc2ccc3nnc(-c4cccnc4)n3n2)cc1	-2.0	2.7	0.3	0.9	.	.
CCOc1ccc(N=C(NN)c2ccc3ccccc3n2)cc1	0.8	3.4	1.0	108.4*	110.0*	18.6*
COc1ccc2c(c1OC)C(=O)N(c1nccs1)C2	-0.3	-5.4	-1.3	81.6*	148.5*	17.0*
CCOc1ccc(NC(=O)c2cc3ccccc3cc2OC)cc1	-0.3	2.8	6.7	82.8*	90.5*	.
O=C(NC(=S)Nc1ccc(Br)cn1)c1cccs1	-7.8	-3.6	4.4	83.6*	116.1*	16.0*
O=C(NCCCN1CCOCC1)c1cc(-c2cccs2)on1	0.4	2.2	-1.1	19.1	.	.
Fc1ccc2nc(Nc3nc4cc5c(cc4s3)OCCO5)sc2c1	1.0	2.7	4.7	103.0*	51.7*	-6.3
Fc1ccccc1Nc1nc2ccccc2n2nnnc12	-5.5	-4.1	-0.6	96.2*	73.6*	11.0*
O=C(COC(=O)CNC(=O)c1ccccc1)Nc1ccc(Cl)cn1	2.5	3.4	0.3	0.5	.	.
S=C(NCCC1=CCCCC1)NCc1ccco1	-8.9	-7.0	1.1	9.7	.	.
O=C(CNC1CCCCC1)Nc1cc(S(=O)(=O)N2CCOCC2)ccc1Cl	-11.8	-4.2	-0.1	-0.7	.	.
O=C1c2ccccc2C(=O)N1CCCCON1C(=O)c2ccccc2C1=O	-2.4	1.4	1.1	-5.0	.	.
CC(Sc1nnc(C2CC2)n1C1CC1)C(=O)c1ccc(F)cc1 (configuration not stated)	-6.0	3.8	-1.2	-1.6	.	.
C/C(=N/O)c1cccc(N2Cc3ccccc3C2)c1	-3.5	-1.4	-0.1	10.1	.	.
Cc1[nH]c2ccccc2c1C(=O)/C=C/c1ccccc1	3.0	-7.3	-0.9	165.7*	140.1*	200.0*

From PubChem BioAssay
